In all, about 33,000 sequences were measured (“E-score (-0.5 to 0.5)”: median about -0.016, highest 2% from about 0.31 on). This excerpt belongs to a sample that is enriched for the highest values.
These sequences were tested against Cst6 (UniProt P40535) (assay: PBM E-score (8-mer binding enrichment) (E-score (-0.5 to 0.5)); higher = stronger / more preferred TF binding). Settings: protein concentration: 200 nM; construct: GST-DNA-binding domain.
Description: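 Universal 'all 10-mer' protein binding microarrays (Agilent AMADID 015681) probed with GST-tagged S. cerevisiae TFs (full-length or DBD) made by in vitro transcription/translation (PURExpress), about 100-200 nM. Bound TF was detected with fluorescent anti-GST. Each ungapped 8-mer (which stands for itself and its reverse complement) is scored by the PBM enrichment score (E-score), a modified Wilcoxon-Mann-Whitney statistic from -0.5 to +0.5, computed with the Universal PBM Analysis Suite. Scale: above 0.35 generally sequence-specific binding.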

UniProt P40535, sequence (P40535 whole entry, the tested form may be a part): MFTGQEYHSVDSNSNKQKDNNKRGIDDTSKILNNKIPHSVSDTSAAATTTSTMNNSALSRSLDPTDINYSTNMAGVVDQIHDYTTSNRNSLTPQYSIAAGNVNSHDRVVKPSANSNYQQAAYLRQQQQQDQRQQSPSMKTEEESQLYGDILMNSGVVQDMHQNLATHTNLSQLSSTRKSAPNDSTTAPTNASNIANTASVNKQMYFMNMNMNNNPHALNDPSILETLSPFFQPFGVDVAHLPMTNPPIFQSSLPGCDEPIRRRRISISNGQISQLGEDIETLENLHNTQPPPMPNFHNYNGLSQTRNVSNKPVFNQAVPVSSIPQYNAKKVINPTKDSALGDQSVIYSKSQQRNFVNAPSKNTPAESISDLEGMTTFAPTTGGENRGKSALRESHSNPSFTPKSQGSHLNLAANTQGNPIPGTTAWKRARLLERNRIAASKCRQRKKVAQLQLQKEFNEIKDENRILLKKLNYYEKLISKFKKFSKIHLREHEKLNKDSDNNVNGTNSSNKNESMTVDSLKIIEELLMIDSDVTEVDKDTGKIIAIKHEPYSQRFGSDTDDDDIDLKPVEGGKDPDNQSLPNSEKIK

Sequence | PBM E-score
GGTCATCA | 0.247
CATGACAC | 0.328
CAATATTC | -0.0581
GAGTCCGA | -0.0585
GCGCGTCA | 0.381
CGACTACC | -0.363
ATCACTTA | 0.194
CTCATAGA | 0.0631
GTCAATGA | 0.235
GCTGGCAA | -0.106
CGACACAC | 0.0466
ACCCTGCT | -0.34
TAACATCA | 0.399
AAGCAAAC | 0.0375
GAAAAGAC | 0.222
TGAAATCA | 0.322
AAATGATG | 0.332
AAAAATAT | 0.309
AGAGGGTG | -0.204
TGACGGAA | 0.432
GGGCTGTA | -0.256
CGTCATAG | 0.468
GCGCCTAC | 0.136
GATCGTCA | 0.294
AGGTGACC | 0.046
TCGAAGCA | -0.0376

Sequence | PBM E-score
CAAGAGGC | 0.0779
ATCAAGGA | -0.0436
AGCCACAG | -0.232
GAGTATGA | 0.169
ATCGCAGG | -0.199
CACGTCAC | 0.489
ATCACCAC | 0.244
GGGCCGCA | -0.0641
ATACATAA | 0.258
CCTCGTCA | 0.308
ATTACACC | 0.089
AGATTACG | 0.386
CCAGTGTC | -0.108
CGTCAGAA | 0.286
CATTACGA | 0.205
ACTACCCT | -0.111
CCTGTGGC | -0.117
AGGGCCTA | -0.327
CTTACGCA | 0.249
CGCTGACG | 0.384
CTTCGTCC | -0.155
ATGAGACG | -0.0685
ATGATCAT | 0.198
ATATGTCC | 0.121
GTATGTTA | 0.182
ACCGTGCC | 0.0391

Sequence | PBM E-score
CTGGAGCA | -0.0734
ATATATTG | 0.109
AGTAATCA | 0.116
AGTCAACG | -0.102
AAATATAA | 0.233
ATGACAGG | 0.0675
AGTAATTA | 0.175
CCTTTTCG | 0.021
AATGACCT | 0.25
CTAATGAC | 0.252
ATTCGATG | 0.105
AATACGAC | 0.0982
CTGGGACA | -0.219
AAGTCACT | 0.141
GTACATCA | 0.275
CTCAGTGA | 0.0623
CACATCAA | 0.162
CTATGTCC | -0.152
CGTTCTTC | 0.151
GATTAAAA | 0.242
CGTCGCCA | -0.0999
GAGCACCA | -0.219
GTAATGGA | 0.353
GAACGTAA | 0.277
ATGACCTA | 0.346
TGTCAACA | 0.184

Sequence | PBM E-score
AGTGACGA | 0.399
CGCATAAG | 0.102
ATCACTCA | 0.138
TATTAAAA | 0.323
CTTATTAC | 0.231
CGTAATTC | 0.309
CATGCGAA | 0.111
GCACTGTA | -0.00858
GGCACGCA | -0.0289
AGCGCCGA | 0.00204
CAATGACC | 0.148
GACGGCAC | 0.23
CCAGCTCC | -0.29
ACGGCGCC | 0.364
ATTTTCTG | 0.115
CGTGCGGA | 0.0478
AAAATCTC | 0.0464
GACACTAC | 0.0584
GATAATCA | 0.131
GGTCGTCA | 0.272
CCTAGCTA | -0.162
GGTAGGCA | -0.184
CATGCAAA | 0.142
AAACATCA | 0.268
ACGGCGAG | 0.18
ATTCCGCG | 0.129

Sequence | PBM E-score
AATTAAAA | 0.187
AGTAACTG | 0.00693
ACGTACGG | 0.149
CCGGATCG | -0.134
GAACGTCC | 0.0008
CTATAATA | 0.0135
GTGCCGCA | 0.362
TACTGGCA | -0.0625
GGCACGTA | 0.119
ACGGCGAC | 0.217
CGTTAGAA | 0.101
AGACGAAA | 0.134
ATGTCATA | 0.442
ATGGAGCA | 0.0798
AGGATGTG | -0.232
CAAGACCC | -0.197
ATTTAATA | 0.338
CTGACATC | 0.307
CTCACCTC | 0.0122
ATTCTTAC | 0.315
ATGTAATG | 0.394
CAGGCCAA | -0.178
GATACGGC | 0.139
ATCATTTG | 0.165
TGACCTCA | 0.45
CATGTCAA | 0.161

Sequence | PBM E-score
ATTTGTGG | 0.0944
CAAACCTG | 0.0584
GCGATTAC | 0.184
TCGCGCGA | 0.169
ATAAGAAT | 0.253
ATTCCATC | 0.199
GTATAATA | 0.288
AAAGCTTC | -0.172
AGGTCAAC | -0.0368
AAGACGTC | 0.28
TAATTTAA | 0.287
AGCGGTCC | -0.134
CCTCATGC | -0.15
AGGGGATG | -0.161
GAGAGAGC | -0.197
CGGCGTCC | 0.113
AAGACATA | 0.0804
ATGGCACG | 0.111
CGGACATA | 0.0467
CGGACATC | -0.196
TATGACGA | 0.424
GTAGCGAC | -0.304
AATGACAA | 0.267
TCTTGACA | 0.053
AAACGTTG | -0.106
ATGTAAAA | 0.144

Sequence | PBM E-score
CAGCGCCC | -0.0102
TAAATAAA | 0.289
ACACACAC | 0.0991
CATCCGCG | 0.151
AACGTACA | 0.0856
CTATATTA | 0.333
GGGCTCGA | -0.112
AAGTGACC | -0.131
AACCCACC | 0.0456
ACACGTAA | 0.366
AGATGACG | 0.473
AAGGCGCT | 0.118
ACAAGCGT | 0.0465
GCGACGCA | 0.0151
TCGTTACA | 0.0818
ATTGATTC | 0.178
AGCTGCTG | -0.0369
AAGTAAAG | -0.172
CGTAATTA | 0.362
TAACCCTA | -0.197
CAGTAGAG | -0.0984
AACGTACT | 0.0968
GGTACGAA | 0.0828
AATCATGC | 0.0631
GATGTCAC | 0.448
AAGCTTTC | 0.0818

Sequence | PBM E-score
AGGCGCCG | 0.325
AACATCAG | 0.183
AGCAGAAC | -0.0649
GCGAAAAA | 0.197
AATGACCG | 0.178
ACTCGTCC | -0.094
TGAGATCA | 0.344
CGTCAAGC | 0.0721
ATAATTAA | 0.322
GAATTCAC | 0.0689
ACCGTATA | -0.0183
CGCCGAGC | 0.0842
CATAGTTC | 0.0666
CATAGACC | -0.13
CGTCGTCA | 0.258
ATCCATGG | -0.138
GTTGCCGA | 0.0213
AGAATGAA | 0.207
GGCTCCCC | -0.226
GCCGTATA | 0.367
AGGGACAT | -0.181
CCGATGAA | 0.0447
AACCACCA | 0.00505
AGCTGCGA | -0.198
TAATATAA | 0.358
GCACGCAA | -0.0783

Sequence | PBM E-score
ATGATGAG | 0.232
AGTATGTC | 0.155
TATAGTAA | 0.161
GCATCACC | 0.231
TCGCGACA | -0.202
CAGGGTGG | -0.23
GCGCCGCC | 0.25
AAGTGACA | 0.357
GATACGCA | 0.0359
TGCCAAAA | 0.0693
CAAGAACA | 0.053
CAGATAAA | 0.051
TACTCCCA | -0.0234
CGAACCCG | -0.251
ACCTAGTA | -0.284
ATGATGCC | 0.347
ACACGTCT | 0.0155
AATAATAC | 0.197
AAGCGTCA | 0.336
AGGTAAGG | -0.132
GCGCGGCA | 0.264
CATCTAGA | 0.019
GGATATCA | -0.0151
CGTCACAG | 0.424
CAACATCA | 0.305
GTGCATCA | 0.0738

Sequence | PBM E-score
AACCTACG | -0.043
GAGTCAAC | -0.0954
CCGCGCGC | 0.151
AGGCGGTA | -0.225
AATAATTC | 0.205
AGAGTACC | -0.135
GAAATAAC | 0.148
AATGAAAT | 0.37
ACGGCAAA | 0.28
CCGTCAAG | -0.129
CGAACGAG | -0.108
TTCATCAA | 0.151
GCGCGCGA | 0.0433
ATATGATG | 0.333
ATAAATTG | 0.258
ATATGATC | 0.234
AAGATGAC | 0.345
ATTCTGCC | 0.124
GTTGTTCA | 0.0498
CACAGATG | 0.0492
ATTTGTTC | 0.332
TCCACCAA | -0.117
AACTGATT | 0.0959
AATCGGGT | 0.191
AAGTAATG | 0.116
CCGCCGGA | -0.149

Sequence | PBM E-score
ATTCGTCA | 0.423
CGTCATCA | 0.487
AATGACAG | 0.167
AATGTAAT | 0.347
CCAAGGAG | -0.0523
CCTAGTAA | -0.194
ACCTCCGT | -0.0629
TACCGACA | 0.075
GACTTGAA | -0.171
CTAAGACA | 0.0903
AACAGGCA | -0.0324
ACGTAACG | 0.39
GCTTTAAC | 0.135
TCGGCTCA | -0.0753
GTGGTGAA | -0.0462
AATTGCGC | 0.309
AGCCGCAA | -0.127
CACGTAAG | 0.292
GGACGTAA | 0.279
GGTGACGA | 0.463
ACGTTATG | 0.333
GTCGTCAC | 0.425
AGACGTCT | -0.207
AACAGAGG | -0.0721
ATCATGCA | 0.109
TACACAAA | 0.311

Sequence | PBM E-score
ACTACCTC | 0.0105
CACGCGGC | 0.279
AATGATGC | 0.347
CACAATCA | 0.17
CGACCTAA | 0.11
CATAATAA | 0.267
ATGATGTC | 0.478
ATGTCATC | 0.432
TCGTAAGA | 0.00239
CCACCCGA | -0.0893
ACGGATAC | 0.115
CGTCAATC | 0.337
GGTACACC | -0.287
AGACGGCG | 0.305
CCGGCACC | -0.146
AATGACAT | 0.422
GTCATTGA | 0.391
GCATTAAA | 0.163
CAACGTCA | 0.471
GTTACGGA | 0.11
CATTAGCG | -0.0563
CTATCATC | 0.0729
CGTGACTC | -0.1
GCCGCCGC | 0.205
CGACGGCA | -0.00873
GGCAGGAA | -0.21

Sequence | PBM E-score
ATCATACA | 0.268
CGCCGCGA | 0.241
TTACATAA | 0.433
AAGAAAGT | 0.153
CTAATCTA | -0.0326
AAAATTAT | 0.378
AGTGGGTG | 0.0423
CCAAAAGA | 0.207
GAACGGCC | -0.183
AGCAAGCA | -0.252
AGGTCCAT | -0.0689
TTCACCAA | 0.124
AATTTTAT | 0.346
AACGTAAC | 0.329
AGATTACC | 0.144
CACGTACC | -0.0025
ATTAAGCG | 0.108
ATATTACA | 0.248
ACTCGCCA | -0.037
CTGATGCC | 0.113
GCACAGAA | 0.109
CAGGATGC | -0.125
CATCATCA | 0.409
CATGATGA | 0.342
CGTCACAC | 0.414
TACCGTCA | 0.345

Sequence | PBM E-score
ATTGATTG | 0.237
TACGTCAA | 0.484
CAAAAAAA | 0.32
AAGTGAAG | -0.0822
CGTAATGA | 0.402
CTTACGTC | 0.421
AAATTCGC | 0.211
TATAAATA | 0.294
AAGTAACT | 0.204
CGACCCCG | -0.235
AATAAGAT | 0.232
CGGGGCTC | -0.307
CTGACCTC | 0.0456
